# Experimental data taken from the supplement of paper PMC8728848.
# Many of the other results were omitted from the sample, so the strongest signals are more common in it than they were.
# Columns and labels:
# Experiment in all cases: glycan array binding signal (z-score within array); higher = stronger binding
# Conditions in all cases: glycan notation: IUPAC condensed, linker removed
# [1] = test system: GlcNAc(b1-2)[GlcNAc(b1-6)]Man(a1-6)[GlcNAc(b1-2)Man(a1-3)]Man(b1-4)GlcNAc(b1-4)GlcNAc
# Outline: (§1)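 The binding signal is a Z-score computed within each array and averaged over linkers. Arrays of the same protein sequence at different concentrations or buffers were also averaged together. Data originate from 3228 arrays in the Consortium for Functional Glycomics database, kept only where the protein sequence was available.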
# [2] = test system: GlcNAc(b1-2)[GlcNAc(b1-6)]Man(a1-6)[GlcNAc(b1-2)Man(a1-3)]Man(b1-4)GlcNAc(b1-4)[Fuc(a1-6)]GlcNAc
# Outline: as §1
# [3] = test system: GlcNAc(b1-3)Gal(b1-4)GlcNAc(b1-2)[GlcNAc(b1-3)Gal(b1-4)GlcNAc(b1-6)]Man(a1-6)[GlcNAc(b1-3)Gal(b1-4)GlcNAc(b1-2)Man(a1-3)]Man(b1-4)GlcNAc(b1-4)GlcNAc
# Outline: as §1
# [4] = test system: GlcNAc(b1-3)Gal(b1-4)GlcNAc(b1-3)Gal(b1-4)GlcNAc(b1-2)[GlcNAc(b1-3)Gal(b1-4)GlcNAc(b1-3)Gal(b1-4)GlcNAc(b1-6)]Man(a1-6)[GlcNAc(b1-3)Gal(b1-4)GlcNAc(b1-3)Gal(b1-4)GlcNAc(b1-2)Man(a1-3)]Man(b1-4)GlcNAc(b1-4)[Fuc(a1-6)]GlcNAc
# Outline: as §1
# [5] = test system: GlcNAc(b1-3)Gal(b1-4)GlcNAc(b1-3)Gal(b1-4)GlcNAc(b1-3)Gal(b1-4)GlcNAc(b1-2)Man(a1-3)[GlcNAc(b1-3)Gal(b1-4)GlcNAc(b1-3)Gal(b1-4)GlcNAc(b1-3)Gal(b1-4)GlcNAc(b1-2)Man(a1-6)]Man(b1-4)GlcNAc(b1-4)GlcNAc
# Outline: as §1
# [6] = test system: GlcNAc(b1-3)Gal(b1-4)GlcNAc(b1-3)Gal(b1-4)GlcNAc(b1-3)Gal(b1-4)GlcNAc(b1-2)[GlcNAc(b1-3)Gal(b1-4)GlcNAc(b1-3)Gal(b1-4)GlcNAc(b1-3)Gal(b1-4)GlcNAc(b1-6)]Man(a1-6)[GlcNAc(b1-3)Gal(b1-4)GlcNAc(b1-3)Gal(b1-4)GlcNAc(b1-3)Gal(b1-4)GlcNAc(b1-2)Man(a1-3)]Man(b1-4)GlcNAc(b1-4)[Fuc(a1-6)]GlcNAc
# Outline: as §1
# [7] = test system: GlcNAc(b1-3)Gal(b1-4)GlcNAc(b1-3)Gal(b1-4)GlcNAc(b1-3)Gal(b1-4)GlcNAc(b1-3)Gal(b1-4)GlcNAc(b1-2)Man(a1-3)[GlcNAc(b1-3)Gal(b1-4)GlcNAc(b1-3)Gal(b1-4)GlcNAc(b1-3)Gal(b1-4)GlcNAc(b1-3)Gal(b1-4)GlcNAc(b1-2)Man(a1-6)]Man(b1-4)GlcNAc(b1-4)GlcNAc
# Outline: as §1
# [8] = test system: GlcNAc(b1-3)Gal(b1-4)GlcNAc(b1-3)Gal(b1-4)GlcNAc(b1-3)Gal(b1-4)GlcNAc(b1-3)Gal(b1-4)GlcNAc(b1-2)[GlcNAc(b1-3)Gal(b1-4)GlcNAc(b1-3)Gal(b1-4)GlcNAc(b1-3)Gal(b1-4)GlcNAc(b1-3)Gal(b1-4)GlcNAc(b1-6)]Man(a1-6)[GlcNAc(b1-3)Gal(b1-4)GlcNAc(b1-3)Gal(b1-4)GlcNAc(b1-3)Gal(b1-4)GlcNAc(b1-3)Gal(b1-4)GlcNAc(b1-2)Man(a1-3)]Man(b1-4)GlcNAc(b1-4)[Fuc(a1-6)]GlcNAc
# Outline: as §1
# [9] = test system: GlcNAc(b1-3)Gal(b1-4)GlcNAc(b1-3)Gal(b1-4)GlcNAc(b1-2)Man(a1-3)[GlcNAc(b1-3)Gal(b1-4)GlcNAc(b1-3)Gal(b1-4)GlcNAc(b1-2)Man(a1-6)]Man(b1-4)GlcNAc(b1-4)GlcNAc
# Outline: as §1
# [10] = test system: GlcNAc(b1-3)Gal(b1-4)GlcNAc(b1-6)[GlcNAc(b1-3)Gal(b1-3)]GalNAc
# Outline: as §1
substance,measurement,setting,value
"SiiE (Salmonella typhimurium), A0A0H3NVH0",glycan array binding signal (z-score),[1],3.14
"Wza (Escherichia coli), P0A930",glycan array binding signal (z-score),[1],0.119
AgI/IIC123-GFP (Streptococcus mutans),glycan array binding signal (z-score),[2],-0.127
same,glycan array binding signal (z-score),[3],0.224
same,glycan array binding signal (z-score),[4],5.15
same,glycan array binding signal (z-score),[5],3.88
same,glycan array binding signal (z-score),[6],9
same,glycan array binding signal (z-score),[7],-0.201
same,glycan array binding signal (z-score),[8],7.4
LcI (Legionella pneumophila),glycan array binding signal (z-score),[9],3.83
same,glycan array binding signal (z-score),[10],-0.064
Actinohivin (Actinomycete K97),glycan array binding signal (z-score),[4],0.545
AgI/II Vhelical-GFP (Streptococcus mutans),glycan array binding signal (z-score),[5],0.722
